Results taken from the supplement of paper PMC11634586.
Structures can show the parent of a compound that is named as a salt.

The compounds below were run on NCI-H1688 (assay: inhibition of cell viability relative to untreated control (fraction); higher = stronger growth inhibition, active = 0.5 or more). Conditions: 30 µM; 24 h.
In short: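 Compounds from a natural compound library (TargetMol) were tested at 30 µM on NCI-H1688 small cell lung cancer cells for 24 h at 37°C under 5% CO2. Cell Counting Kit-8 absorbance at 450 nm, read in triplicate, gave the viability. The values express inhibition of cell viability as a fraction relative to untreated cells.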

SMILES | inhibition of cell viability
O=C(O)c1cccnc1 [Nicotinic acid] | 0.0212 (inactive)
COc1ccc(C[C@H]2COC(=O)[C@@H]2Cc2ccc(O[C@@H]3O[C@H](CO)[C@@H](O)[C@H](O)[C@H]3O)c(OC)c2)cc1OC [Arctiin] | 0.0918 (inactive)
O=C(O)CCCCC1CCSS1 (stereo not drawn) [Alphalipoic acid] | 0.0038 (inactive)
C=C1C(=O)O[C@@H]2/C=C(\C)CC/C=C(\C)CC[C@@H]12 [Costunolide] | 0.333 (inactive)
CC(=O)OCC(=O)[C@@]1(O)CC[C@H]2[C@@H]3CCC4=CC(=O)CC[C@]4(C)[C@H]3C(=O)C[C@@]21C [Cortisone acetate] | -0.148 (inactive)
O=c1cc(-c2ccc(O)cc2)oc2cc(O)cc(O)c12 [Apigenin] | 0.487 (inactive)
Cc1ncc(CO)c(CO)c1O [Pyridoxine hydrochloride] | 0.171 (inactive)
C[C@@H]1O[C@@H](Oc2c(-c3ccc(O)c(O)c3)oc3cc(O)cc(O)c3c2=O)[C@H](O)[C@H](O)[C@H]1O [Quercitrin] | 0.325 (inactive)
COc1cc(/C=C/C(=O)O)ccc1O [Ferulic Acid] | 0.0447 (inactive)
C[C@]12C[C@H](O)[C@H]3[C@@H](CCC4=CC(=O)CC[C@@]43C)[C@@H]1CC[C@@H]2C(=O)CO [Corticosterone] | 0.0335 (inactive)
O=C(O)CCCCCCCC(=O)O [Azelaic acid] | 0.133 (inactive)
COc1cc2c(c(OC)c1OC)-c1c(cc(OC)c(OC)c1OC)CC(C)C(C)C2 (stereo not drawn) [Schizandrin A] | -0.0474 (inactive)
O=c1[nH]cnc2c1ncn2[C@H]1C[C@H](O)[C@@H](CO)O1 [2'-Deoxyinosine] | -0.00407 (inactive)
O=c1c(-c2ccc(O)cc2)coc2cc(O[C@@H]3O[C@H](CO)[C@@H](O)[C@H](O)[C@H]3O)ccc12 [Daidzin] | -0.0211 (inactive)
COc1ccc(/C=C/C(=O)O)cc1O [Isoferulic acid] | -0.0461 (inactive)
O=C1C[C@@H](c2ccc(O[C@@H]3O[C@H](CO)[C@@H](O)[C@H](O)[C@H]3O)cc2)Oc2cc(O)ccc21 [Liquiritin] | 0.0621 (inactive)
Cc1nc(C)c(C)nc1C [Tetramethylpyrazine] | 0.202 (inactive)
CCCCCC1C(=O)CCC1CC(=O)OC (stereo not drawn) [Methyl Dihydrojasmonate;Hedione] | -0.235 (inactive)
COc1cc2c(=O)c(-c3ccc(O)cc3)coc2cc1O[C@@H]1O[C@H](CO)[C@@H](O)[C@H](O)[C@H]1O [Glycitin] | 0.491 (inactive)

SMILES | inhibition of cell viability
CC(C)(CO)[C@@H](O)C(=O)NCCCO [Dexpanthenol] | -0.126 (inactive)
CC(C)c1cc(C(C)C)c(CC(=O)NS(=O)(=O)Oc2c(C(C)C)cccc2C(C)C)c(C(C)C)c1 [Avasimibe] | 0.757 (active)
CC(C)=CCC[C@](C)(O)[C@H]1CC[C@]2(C)[C@@H]1[C@H](O)C[C@@H]1[C@@]3(C)CC[C@H](O)C(C)(C)[C@@H]3CC[C@]12C [(20S)-Protopanaxadiol] | -0.0275 (inactive)
CC[C@H](/C=C/[C@@H](C)[C@H]1CC[C@H]2[C@@H]3CC=C4C[C@@H](O)CC[C@]4(C)[C@H]3CC[C@]12C)C(C)C [Stigmasterol] | -0.0217 (inactive)
CC(=O)O[C@]1(C)CC[C@@]23C[C@H]1C(C)(C)[C@@H]2CC[C@H]3C [Cedryl acetate] | -0.223 (inactive)
O=c1c(-c2ccc(O)cc2)coc2c([C@@H]3O[C@H](CO)[C@@H](O)[C@H](O)[C@H]3O)c(O)ccc12 [Puerarin (Kakonein)] | 0.109 (inactive)
COc1c2occc2c(OC)c2c(=O)cc(C)oc12 [Khellin] | 0.168 (inactive)
O=c1cc(-c2ccccc2)oc2cc(O)c(O)c(O)c12 [Baicalein] | 0.728 (active)
COc1cc(/C=C/c2ccc(O)cc2)cc(OC)c1 [Pterostilbene] | 0.252 (inactive)
CC(C)=CCC[C@](C)(O[C@@H]1O[C@H](CO)[C@@H](O)[C@H](O)[C@H]1O)[C@H]1CC[C@]2(C)[C@@H]1[C@H](O)C[C@@H]1[C@@]3(C)CC[C@H](O)C(C)(C)[C@@H]3[C@@H](O[C@@H]3O[C@H](CO)[C@@H](O)[C@H](O)[C@H]3O)C[C@]12C [Ginsenoside Rg1] | -0.0362 (inactive)
O=C1C=C(O)C(=O)c2ccccc21 [Lawsone] | -0.319 (inactive)
C1CCN2C[C@@H]3C[C@@H](CN4CCCC[C@@H]34)[C@H]2C1 [(-)-Sparteine sulfate pentahydrate] | 0.237 (inactive)
O=C1c2cccc(O)c2C(=O)c2c(O)cccc21 [Antrapurol] | 0.783 (active)
NC(=O)c1cccnc1 [Nicotinamide] | 0.0846 (inactive)
CN[C@@H](C)[C@H]1[C@H](O)C[C@@]2(C)[C@@H]3CC[C@H]4C(C)(C)[C@@H](NC)CC[C@@]45C[C@@]35CC[C@]12C [Cyclovirobuxin D] | -0.0295 (inactive)
O=C(O)[C@H]1O[C@@H](Oc2cc3oc(-c4ccccc4)cc(=O)c3c(O)c2O)[C@H](O)[C@@H](O)[C@@H]1O [Baicalin] | -0.127 (inactive)
C/C=C(/C)C(=O)O[C@H]1[C@H](OC(C)=O)[C@@]2(CO)C(CC1(C)C)C1=CCC3[C@@]4(C)CCC(O[C@@H]5O[C@H](C(=O)O)[C@@H](O[C@@H]6O[C@H](CO)[C@@H](O)[C@H](O)[C@H]6O)[C@H](O)[C@H]5O[C@@H]5O[C@H](CO)[C@@H](O)[C@H](O)[C@H]5O)[C@](C)(CO)C4CC[C@@]3(C)[C@]1(C)C[C@H]2O.C/C=C(\C)C(=O)O[C@H]1[C@H](OC(C)=O)[C@@]2(CO)C(CC1(C)C)C1=CCC3[C@@]4(C)CCC(O[C@@H]5O[C@H](C(=O)O)[C@@H](O[C@@H]6O[C@H](CO)[C@@H](O)[C@H](O)[C@H]6O)[C@H](O)[C@H]5O[C@@H]5O[C@H](CO)[C@@H](O)[C@H](O)[C@H]5O)[C@](C)(CO)C4CC[C@@]3(C)[C@]1(C)C[C@H]2O (stereo partly drawn) [Escin] | 0.982 (active)
C=C(C)[C@H]1CC=C(C)C(=O)C1 [(S)-(+)-Carvone] | 0.248 (inactive)
C[N+]1(C)CCCC1C(=O)O (stereo not drawn) | 0.205 (inactive)
